Holding throughout (experiment): NCI-60 one-dose screen, 48 h (100 = growth as untreated, 0 = no growth, -100 = all killed)
One assay concerns HCT-15 colon. The conditions noted are these: 10 µM unless noted.
The test system of the next assay is SNB-75 CNS. Particulars: 10 µM unless noted.
For a further assay, the system named is SNB-19 CNS. The conditions noted are these: 10 µM unless noted.
In a further assay the test system is PC-3 prostate. The conditions noted are these: 10 µM unless noted.
The next assay concerns SK-MEL-5 melanoma. The conditions noted are these: 10 µM unless noted.
The subject of another assay is UACC-62 melanoma. Particulars: 10 µM unless noted.
In another assay the test system is LOX IMVI melanoma. The conditions noted are these: 10 µM.
For the next assay, the system named is SK-MEL-28 melanoma. The conditions noted are these: 10 µM unless noted.
Another assay has as its system HT29 colon. The conditions noted are these: 10 µM unless noted.
The test system of the next assay is U251 CNS. Particulars: 10 µM unless noted.

Compounds without any hit were thinned out: in the full panel of roughly 83,000, 20% have a hit.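 In brief: 96-well plates, 48 h treatment, single concentration, percent growth endpoint.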 A number with no mark means an inactive call. The source made the active and inactive calls. The calls were made as follows: active = growth percent below 10; inactive = the rest.

`O=C1CSC(=S)N1Cc1cccnc1`: the growth in the assay on HCT-15 colon is 58.3%; with SNB-75 CNS it was 83.3%; with SNB-19 CNS, 110%; in the assay with PC-3 prostate, 85.1%; with SK-MEL-5 melanoma, 99.8%; in the assay with UACC-62 melanoma, 87.6%. The growth in the assay with LOX IMVI melanoma is 17.5%; with SK-MEL-28 melanoma it was 92.1%.
In the case of `CC(C)=C1C=C2CC[C@@H]3[C@](C)(CCC[C@@]3(C)C(=O)O)[C@H]2CC1`, the growth in the assay on HT29 colon was 108%; in the assay on SNB-75 CNS it was 93.4%; with SNB-19 CNS it was 98.1%; in the assay on U251 CNS, 96.2%; in the assay on PC-3 prostate it was 97.3%; in the assay with SK-MEL-5 melanoma, 96.8%. Besides, the growth in the assay with UACC-62 melanoma is 102%; in the assay with LOX IMVI melanoma it was 85.5%; in the assay on SK-MEL-28 melanoma, 107%.
Turning to `CCC(C)C(N)C(=O)NC(CC(N)=O)C(=O)NC(CC(C)C)C(=O)NC(CCCCN)C(=O)NC(C)C(=O)NC(CC(C)C)C(=O)NC(C)C(=O)NC(C)C(=O)NC(CC(C)C)C(=O)NC(C)C(=O)NC(CCCCN)C(=O)NC(CCCCN)C(=O)NC(C(=O)NC(CC(C)C)C(N)=O)C(C)CC` (centres undefined), the growth with HT29 colon is 105%; in the assay on SNB-75 CNS, 85.3%; in the assay with SNB-19 CNS, 98.1%; in the assay on U251 CNS, 69.9%; in the assay on PC-3 prostate it was 80.5%; in the assay on SK-MEL-5 melanoma it was 3.42% (active). The growth with UACC-62 melanoma was 9.79% (active); in the assay with LOX IMVI melanoma, 101%.
For `O/N=C1\c2ccccc2-c2ccc(F)cc21`, the growth in the assay on HCT-15 colon was 74.6%; in the assay with SNB-75 CNS it was 91.1%; with SNB-19 CNS it was 101%; in the assay on U251 CNS, 106%; with PC-3 prostate, 89.1%; in the assay on SK-MEL-5 melanoma, 99.1%. In addition, the growth in the assay with UACC-62 melanoma was 93.8%; in the assay on LOX IMVI melanoma, 96.6%; in the assay on SK-MEL-28 melanoma it was 111%.
With `O=[N+]([O-])c1ccc2c(c1)Cc1ccccc1-2`, the growth with HCT-15 colon was 91%; in the assay with SNB-75 CNS, 88.9%; in the assay with SNB-19 CNS, 94.9%; in the assay with U251 CNS it was 90.9%; with PC-3 prostate, 96.7%; in the assay with SK-MEL-5 melanoma, 97.7%. For the same compound, the results for the growth with UACC-62 melanoma, in the assay with LOX IMVI melanoma and in the assay on SK-MEL-28 melanoma were 91.6%, 100% and 110%, respectively.
As for `NC1=C(Br)C(=O)c2ncccc2C1=O`, the growth in the assay with HCT-15 colon is 2.56% (active); in the assay on HT29 colon it was 49.1%; in the assay on SNB-19 CNS, -86.7% (active); in the assay on U251 CNS it was -82.2% (active); in the assay with PC-3 prostate, 11.9%; with UACC-62 melanoma, -96.3% (active). Besides, the growth is -71.2% (active) in the assay on LOX IMVI melanoma and -87.4% (active) in the assay with SK-MEL-28 melanoma.
Regarding `O=C1C=CC(=O)N1c1ccc(O)cc1`, the growth in the assay on HT29 colon was 112%; with SNB-75 CNS, 98.1%; in the assay with SNB-19 CNS it was 103%; in the assay on U251 CNS, 99.9%; in the assay on PC-3 prostate, 98.3%; in the assay on SK-MEL-5 melanoma, 102%. In addition, the growth in the assay on UACC-62 melanoma was 95.4%; in the assay on LOX IMVI melanoma it was 99.8%; in the assay on SK-MEL-28 melanoma, 107%.
Consider `O=C(c1ccccc1)C(O)C(Br)(CBr)c1ccccc1` (centres undefined), for which the growth in the assay on HCT-15 colon is 86.5%; in the assay with SNB-75 CNS, 99.5%; with SNB-19 CNS it was 90.5%; in the assay on U251 CNS, 81.7%; with PC-3 prostate, 70.2%; in the assay with SK-MEL-5 melanoma it was 85.6%. Besides, the growth with UACC-62 melanoma is 65.3%; in the assay with LOX IMVI melanoma, 46.6%; with SK-MEL-28 melanoma, 101%.
On to `OCCOSCCO`, for which the growth with HCT-15 colon is 89%; in the assay on HT29 colon, 106%; with SNB-19 CNS, 110%; in the assay on U251 CNS, 101%; with PC-3 prostate it was 113%; with UACC-62 melanoma, 114%. Moreover, the growth in the assay on LOX IMVI melanoma was 103%; in the assay on SK-MEL-28 melanoma, 108%.
In the case of `S=C(SSC(=S)N1CCOCC1)N1CCOCC1`, the growth is 91.2% in the assay on HCT-15 colon; 104% in the assay with SNB-75 CNS; 111% in the assay on SNB-19 CNS; 58.1% in the assay on U251 CNS; 77.6% in the assay with PC-3 prostate; 73.2% with SK-MEL-5 melanoma. The growth was 68.7% in the assay on UACC-62 melanoma, 78.9% with LOX IMVI melanoma and 106% in the assay with SK-MEL-28 melanoma.
On to `Cc1ccc(/C=C2\CNC/C(=C\c3ccc(C)cc3)C2=O)cc1`, for which the growth is -33.8% (active) in the assay with HCT-15 colon; -35.8% (active) in the assay on HT29 colon; -52.6% (active) in the assay with SNB-19 CNS; -63.4% (active) in the assay on U251 CNS; 6.55% (active) in the assay on PC-3 prostate; -89% (active) in the assay with UACC-62 melanoma. Moreover, the growth in the assay on LOX IMVI melanoma is -69.2% (active).
Regarding `S=C(S)OCN1CCOCC1`, the growth with HCT-15 colon was 91.3%; in the assay on HT29 colon, 19.7%; with SNB-19 CNS it was 103%; in the assay on U251 CNS, 40.9%; in the assay on PC-3 prostate, 89.6%; in the assay on UACC-62 melanoma it was 98.8%. Also, the growth in the assay on LOX IMVI melanoma was 63.4%.
`O=C1C(=O)c2cc([N+](=O)[O-])ccc2-c2ccccc21`: the growth in the assay with HCT-15 colon is -53.7% (active); in the assay with HT29 colon it was -79.4% (active); with SNB-19 CNS, -93.8% (active); with U251 CNS it was -81.5% (active); in the assay with SK-MEL-5 melanoma it was -99.6% (active); with UACC-62 melanoma, -94.2% (active). Moreover, the figures for the growth in the assay on LOX IMVI melanoma and with SK-MEL-28 melanoma were -88.4% (active) and -97% (active), respectively.
Consider `CSc1nc(C)c(C(=O)CCN2CCN(c3ccccn3)CC2)s1`, for which the growth was 97.3% in the assay on HCT-15 colon; 102% in the assay on HT29 colon; 96.1% with SNB-19 CNS; 94.3% in the assay on PC-3 prostate; 101% in the assay on SK-MEL-5 melanoma; 98.7% with UACC-62 melanoma. Further, the growth with SK-MEL-28 melanoma is 106%.
Take `Cc1cc(Br)c2nsnc2c1[N+](=O)[O-]`: the growth in the assay with HCT-15 colon is 27.4%; with SNB-19 CNS, 52.9%; with U251 CNS, 36.9%; in the assay on PC-3 prostate it was 49%; with SK-MEL-5 melanoma it was 54.1%; with UACC-62 melanoma, 56.5%. In addition, the growth was 8.37% (active) with LOX IMVI melanoma and 63.3% in the assay with SK-MEL-28 melanoma.
With `S=c1[nH]c2cc(Cl)ccc2s1`, the growth with HT29 colon is 102%; with SNB-75 CNS, 92.3%; in the assay with SNB-19 CNS, 94%; with U251 CNS it was 101%; in the assay on PC-3 prostate, 94.1%; with SK-MEL-5 melanoma it was 95.7%. For the same compound, the growth in the assay on UACC-62 melanoma is 88.4%; in the assay on LOX IMVI melanoma, 97.6%; in the assay on SK-MEL-28 melanoma, 110%.
As to `CC(C)(C)c1ccc(O)c(-c2ccccc2)c1`, the growth was 102% with HCT-15 colon; 107% with HT29 colon; 121% in the assay on SNB-19 CNS; 96.3% in the assay on U251 CNS; 95.2% in the assay with PC-3 prostate; 103% in the assay on UACC-62 melanoma. Besides, the results for the growth with LOX IMVI melanoma and in the assay on SK-MEL-28 melanoma were 103% and 119%, respectively.
Turning to `CN=C(N)N/N=C(\C)c1ccc2c(c1)Cc1ccccc1-2`, the growth with HCT-15 colon is -81.4% (active); with SNB-19 CNS, -40% (active); in the assay on U251 CNS, -82.2% (active); in the assay on PC-3 prostate, -20.6% (active); with SK-MEL-5 melanoma, -100% (active); with UACC-62 melanoma it was -80.2% (active). Besides, the values for the growth in the assay on LOX IMVI melanoma and in the assay with SK-MEL-28 melanoma were -83.9% (active) and -98.4% (active), respectively.
Consider `C[C@@]1(CO)[C@H](O)CC[C@@]2(C)[C@H]1CC[C@H]1C[C@@H]3C[C@@]12CC[C@@]3(O)COC(=O)CN`, for which the growth with HCT-15 colon was 54%; in the assay with HT29 colon, 38.7%; in the assay on SNB-19 CNS it was 59.6%; in the assay with U251 CNS, 44.3%; with PC-3 prostate, 45.4%; in the assay with UACC-62 melanoma, 26.3%. In addition, the growth with LOX IMVI melanoma was 29%.
For the compound `CCCCCCCCCCCC(=O)OC(C)C(=O)NCCCC` (centres undefined), the growth was 106% in the assay with HCT-15 colon; 101% in the assay with HT29 colon; 106% with SNB-19 CNS; 93.7% with U251 CNS; 95.8% in the assay on PC-3 prostate; 103% in the assay on UACC-62 melanoma. For the same compound, the growth in the assay with LOX IMVI melanoma is 93.6%; in the assay on SK-MEL-28 melanoma it was 121%.
Turning to `CCOC(=O)c1[nH]c(C#N)c(C(=O)OCC)c1C`, the growth in the assay with HT29 colon is 103%; in the assay with SNB-75 CNS, 96.9%; with SNB-19 CNS, 106%; with U251 CNS, 99.1%; in the assay on PC-3 prostate, 102%; with SK-MEL-5 melanoma, 102%. The figures for the growth in the assay with UACC-62 melanoma, in the assay with LOX IMVI melanoma and in the assay with SK-MEL-28 melanoma were 91.2%, 107% and 112%, respectively.
As to `Cc1ccc(NC2=CC(=O)C(=O)c3ccccc32)cc1`, the growth is 11.2% with HCT-15 colon; 28.4% with SNB-19 CNS; 15.4% in the assay on U251 CNS; 28% in the assay on PC-3 prostate; -33.9% (active) in the assay with UACC-62 melanoma; 0.472% (active) with LOX IMVI melanoma. Besides, the growth in the assay with SK-MEL-28 melanoma was -23.5% (active).

The values above are taken from PubChem BioAssay (NCI).
